Active and inactive are the calls of the source.
Key:
[1] = tested on: PRMT1 (protein arginine N-methyltransferase 1); experiment: PRMT1 binders on small-molecule microarrays, primary screen, biochemical, small-molecule microarray, 635 nm fluorescence (AID 1088); conditions: small-molecule microarray binding, higher = more signal;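 note: binding of Prmt1 protein to compounds spotted on small-molecule microarray slides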
[2] = yeast growth modulation, basal conditions, primary screen, YJM789 clinical isolate, OD600, 24 h (AID 1089);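 note: growth of clinical yeast isolate S. cerevisiae YJM 789 seeded 1000 cells per well; test concentration not given here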; conditions: S. cerevisiae YJM789 growth, higher = more signal, called active from +8 up or from −8 down
[3] = fission yeast growth modulation, primary screen, strain 972, OD600, 24 h, no modulator (AID 1090);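 note: basal condition with compound alone and no growth modifier present; test concentration not given here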; conditions: S. pombe 972 growth, higher = more signal, called active from +8 up or from −8 down
[4] = S. cerevisiae growth modulation with rapamycin, primary screen, strain BY4716, OD600, 96 h (AID 1091); conditions: higher = more signal, called active from +8 up or from −8 down; note: test concentration not given here
[5] = target: Torsin-1A-interacting protein 2 (Homo sapiens) (UniProt Q8NFQ8); experiment: LULL1 binders on small-molecule microarray, primary screen, cell lysate, human LULL1 lysate, 635/667 nm fluorescence (AID 1092); conditions: hLULL1 lysate binding, 635 nm fluorescence, higher = more signal;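 note: probe is lysate of COS7 cells overexpressing human LULL1; score merges per-feature 667 nm fluorescence with signal-to-noise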
Torsin-1A-interacting protein 2 (Homo sapiens), sequence (Q8NFQ8 whole entry, looked up): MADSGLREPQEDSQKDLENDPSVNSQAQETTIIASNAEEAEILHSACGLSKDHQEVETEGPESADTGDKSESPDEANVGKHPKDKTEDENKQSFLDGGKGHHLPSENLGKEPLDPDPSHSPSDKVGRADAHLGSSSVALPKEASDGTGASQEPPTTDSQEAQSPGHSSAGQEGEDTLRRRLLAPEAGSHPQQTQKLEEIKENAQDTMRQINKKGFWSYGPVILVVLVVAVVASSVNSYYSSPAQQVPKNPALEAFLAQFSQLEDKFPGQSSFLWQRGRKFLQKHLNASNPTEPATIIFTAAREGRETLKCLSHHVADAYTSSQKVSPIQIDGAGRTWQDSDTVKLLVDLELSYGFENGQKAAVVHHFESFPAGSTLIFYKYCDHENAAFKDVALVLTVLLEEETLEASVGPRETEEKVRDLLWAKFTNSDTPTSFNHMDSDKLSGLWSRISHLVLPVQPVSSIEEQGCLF

[6] = E. coli growth modulation, two-sided OD650, primary screen, E. coli filamentation project, strain DRC41, 24 h (AID 1093); conditions: OD650, 24 h, higher = more signal, called active from +8 up or from −8 down;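 note: MC1000 strain lacking acrAB efflux and sulA so SOS filamentation is blocked; test concentration not given here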
[7] = small-molecule microarray binders of probe aLefty2, primary screen, biochemical, biotinylated probe, 635/667 nm fluorescence (AID 1094); conditions: higher = more signal;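 note: score merges spot fluorescence near 667 nm with spot signal-to-noise ratio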
[8] = tested on: Noggin (protein binding on small-molecule microarray); experiment: Noggin binders on small-molecule microarray, primary screen, biochemical, 635/667 nm fluorescence (AID 1095); conditions: 635 nm fluorescence, higher = more signal;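 note: score merges 667 nm feature fluorescence with signal to noise over triplicate slides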
[9] = target: Neurogenic locus notch homolog protein 3 (Homo sapiens) (UniProt Q9UM47); experiment: NOTCH3 binders on small-molecule microarray, primary screen, biochemical, 635/667 nm fluorescence (AID 1096); conditions: NOTCH3 binding, 635 nm fluorescence, higher = more signal
Neurogenic locus notch homolog protein 3 (Homo sapiens), sequence (Q9UM47 whole entry, looked up): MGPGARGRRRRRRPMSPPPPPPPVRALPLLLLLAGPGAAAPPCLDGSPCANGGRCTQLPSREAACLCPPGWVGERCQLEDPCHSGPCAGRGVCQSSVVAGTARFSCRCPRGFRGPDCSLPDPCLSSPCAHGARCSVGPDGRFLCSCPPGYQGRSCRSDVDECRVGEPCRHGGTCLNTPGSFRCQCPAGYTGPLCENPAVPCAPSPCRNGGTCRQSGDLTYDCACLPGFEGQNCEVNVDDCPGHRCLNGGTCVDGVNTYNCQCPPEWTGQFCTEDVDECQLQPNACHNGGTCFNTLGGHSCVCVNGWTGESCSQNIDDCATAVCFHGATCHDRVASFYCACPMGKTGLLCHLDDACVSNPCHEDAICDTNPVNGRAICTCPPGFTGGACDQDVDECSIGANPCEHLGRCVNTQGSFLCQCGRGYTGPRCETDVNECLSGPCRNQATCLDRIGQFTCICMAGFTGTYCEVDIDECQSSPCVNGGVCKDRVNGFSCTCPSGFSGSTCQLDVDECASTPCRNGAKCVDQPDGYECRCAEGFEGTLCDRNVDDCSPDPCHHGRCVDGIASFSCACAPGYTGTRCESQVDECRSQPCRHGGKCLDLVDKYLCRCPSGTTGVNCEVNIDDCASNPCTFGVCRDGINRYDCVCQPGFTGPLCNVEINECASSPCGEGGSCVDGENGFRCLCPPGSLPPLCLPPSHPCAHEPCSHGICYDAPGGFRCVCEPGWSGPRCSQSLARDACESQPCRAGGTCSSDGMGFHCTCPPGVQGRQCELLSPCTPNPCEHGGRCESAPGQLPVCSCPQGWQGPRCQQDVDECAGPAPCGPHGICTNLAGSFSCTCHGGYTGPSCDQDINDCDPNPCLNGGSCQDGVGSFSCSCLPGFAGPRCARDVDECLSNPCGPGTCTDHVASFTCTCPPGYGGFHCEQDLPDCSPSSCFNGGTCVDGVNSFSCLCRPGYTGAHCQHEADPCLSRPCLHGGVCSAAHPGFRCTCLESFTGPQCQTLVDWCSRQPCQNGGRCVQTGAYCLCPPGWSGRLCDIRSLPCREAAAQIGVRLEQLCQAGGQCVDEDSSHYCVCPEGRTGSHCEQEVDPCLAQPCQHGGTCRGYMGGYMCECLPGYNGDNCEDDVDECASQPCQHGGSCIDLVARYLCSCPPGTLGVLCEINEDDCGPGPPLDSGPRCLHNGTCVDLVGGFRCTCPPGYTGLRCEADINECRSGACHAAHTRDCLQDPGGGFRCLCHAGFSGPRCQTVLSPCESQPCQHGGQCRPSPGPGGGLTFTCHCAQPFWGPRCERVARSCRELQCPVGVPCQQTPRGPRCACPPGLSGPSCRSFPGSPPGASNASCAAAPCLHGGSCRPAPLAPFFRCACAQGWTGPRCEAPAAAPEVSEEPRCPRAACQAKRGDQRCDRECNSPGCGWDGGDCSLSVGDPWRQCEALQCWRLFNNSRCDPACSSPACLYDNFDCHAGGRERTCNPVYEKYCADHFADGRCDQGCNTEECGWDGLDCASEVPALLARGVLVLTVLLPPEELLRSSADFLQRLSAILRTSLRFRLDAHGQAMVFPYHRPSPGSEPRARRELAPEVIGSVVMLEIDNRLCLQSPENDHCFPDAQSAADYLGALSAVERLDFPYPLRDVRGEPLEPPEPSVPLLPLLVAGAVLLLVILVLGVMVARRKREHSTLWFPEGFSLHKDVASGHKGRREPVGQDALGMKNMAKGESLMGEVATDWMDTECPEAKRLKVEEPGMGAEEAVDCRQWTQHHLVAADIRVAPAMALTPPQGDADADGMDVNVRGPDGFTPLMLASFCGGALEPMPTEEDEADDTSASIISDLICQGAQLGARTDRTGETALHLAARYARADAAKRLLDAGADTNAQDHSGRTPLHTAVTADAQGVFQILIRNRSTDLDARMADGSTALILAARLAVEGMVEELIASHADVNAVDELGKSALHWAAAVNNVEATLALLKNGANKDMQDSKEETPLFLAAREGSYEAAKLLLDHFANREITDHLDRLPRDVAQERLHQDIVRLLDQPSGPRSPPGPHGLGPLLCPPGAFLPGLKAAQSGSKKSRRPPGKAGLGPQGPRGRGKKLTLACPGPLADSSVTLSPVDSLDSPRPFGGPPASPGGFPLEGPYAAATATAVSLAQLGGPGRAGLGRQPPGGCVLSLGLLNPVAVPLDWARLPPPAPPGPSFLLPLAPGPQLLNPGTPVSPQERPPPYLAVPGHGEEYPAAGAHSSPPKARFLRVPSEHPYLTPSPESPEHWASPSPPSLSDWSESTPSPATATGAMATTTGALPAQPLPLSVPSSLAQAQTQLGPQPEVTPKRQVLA

[10] = small-molecule microarray binders of probe aEGFR, primary screen, biochemical, biotinylated probe, 635/667 nm fluorescence (AID 1097); conditions: higher = more signal;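 note: probe is a biotinylated anti-EGFR antibody binding compounds printed on slides; score combines fluorescence near 667 nm and signal to noise of each spot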

| SMILES | composite z-score [1] | z-score [2] | z-score [3] | z-score [4] | composite z-score [5] | z-score [6] | composite z-score [7] | composite z-score [8] | composite z-score [9] | composite z-score [10] |
| --- | --- | --- | --- | --- | --- | --- | --- | --- | --- | --- |
| O=C1O[C@@H](c2ccccc2)[C@@H](c2ccccc2)N2[C@@H](c3ccc(OCCO)cc3)[C@]3(C(=O)Nc4ccc(C#CC5=CCCCC5)cc43)[C@@H](C(=O)Nc3nc4ccccc4s3)[C@H]12 | 1.56 | 2.22 (inactive) | 1.59 (inactive) | 1.57 (inactive) | 1.86 | -0.124 (inactive) | -0.673 | 1.11 | 1.02 | -0.0613 |
| CCOC(=O)C=C1C[C@@H](c2cccc([N+](=O)[O-])c2)O[C@@H](c2cccc([N+](=O)[O-])c2)O1 | 1.5 | 1.07 (inactive) | 1.8 (inactive) | 1.79 (inactive) | 2.29 | -0.239 (inactive) | 0.91 | 0.327 | 1.12 | 0.246 |
| C=C(COC)C(=O)CC[C@H](OC(C)=O)c1ccc(CO)o1 | -0.451 | -1.16 (inactive) | -0.603 (inactive) | -1.46 (inactive) | 2 | 1.5 (inactive) | -0.0963 | 1.31 | 0.651 | -0.067 |
| CCOC(=O)C1=CCC(c2ccncc2)N(S(=O)(=O)c2ccc(C)cc2)C1 (stereo not given) | 1.36 | -2.24 (inactive) | -2.69 (inactive) | 8.79 (active) | 3.84 | 0.336 (inactive) | -0.0585 | 0.361 | 1.09 | 0.0642 |
| [N-]=[N+]=NCc1ccccc1[C@H]1OC(c2ccc(OCCCO)cc2)=N[C@@]1(Cc1ccccc1N=[N+]=[N-])C(N)=O | 1.56 | 0.61 (inactive) | -0.678 (inactive) | -1.39 (inactive) | 3.31 | 0.0539 (inactive) | 0.0573 | 0.412 | 1.09 | 0.0009 |
| CC1C2C(CCCO)=CC(C3C(=O)N(C(N)=O)C(=O)C23)N1Cc1cccc(OC(F)(F)F)c1 (stereo not given) | 1.31 | -3.02 (inactive) | -0.198 (inactive) | 0.58 (inactive) | 2.79 | 0.262 (inactive) | -0.139 | 0.487 | 0.628 | -0.0828 |
| C[C@H]1C2[C@H](Cc3ccccc3)NC(=O)[C@]23C(=O)N[C@@H](Cc2ccccc2)C(=O)N2CCC[C@H]2C(=O)NC/C=C/CC/C=C/C3[C@@H]2O[C@]12C (stereo not given in full) | 1.05 | -0.501 (inactive) | -0.36 (inactive) | -0.441 (inactive) | 1.7 | -0.269 (inactive) | -0.0666 | 0.79 | 0.977 | -0.135 |
| COc1ccc(C(O)C2C=CC3C(=O)N(c4ccccc4)C(=O)C3N2Nc2ccccc2F)c2ccccc12 (stereo not given) | 1.55 | -0.466 (inactive) | -0.0101 (inactive) | 0.257 (inactive) | 3.33 | -0.0841 (inactive) | 0.582 | 0.117 | 1.05 | 0.697 |
| CCCCCN1CC=CC23O[C@@H]4/C=C\CCCOC(=O)C4[C@H]2C(=O)N(CCCCCO)[C@@H]3C1=O (stereo not given in full) | -0.409 | -0.557 (inactive) | -0.383 (inactive) | -1.39 (inactive) | -2.15 | 1.62 (inactive) | -0.159 | -0.636 | -0.0581 | -0.175 |
| C=CC[C@H](O)c1ccc(O)c(F)c1 | -0.255 | -0.63 (inactive) | -0.722 (inactive) | -1.56 (inactive) | -1.36 | -0.53 (inactive) | -0.103 | -0.529 | -0.579 | -0.115 |
| C[C@@]1([C@@H](NS(=O)(=O)c2cccc3cccnc23)c2ccc(-c3ccccc3)cc2)C[C@H]1C1CCCCC1 | 0.79 | 0.523 (inactive) | 0.381 (inactive) | 1.41 (inactive) | 2.47 | -1.89 (inactive) | 0.134 | -0.0642 | 0.818 | -0.0316 |
| C[C@]1(C(=O)O)c2ccccc2C(=O)N(Cc2cc(C(F)(F)F)cc(C(F)(F)F)c2)[C@H]1c1ccc(CO)cc1 | 1.43 | 0.652 (inactive) | 0.559 (inactive) | -0.754 (inactive) | 0.834 | 0.305 (inactive) | -0.141 | 0.414 | 0.483 | -0.186 |
| CC(C)C(=C=CC[C@H](O)c1cccc(OCCO)c1)C[C@H](O)c1ccccn1 | 1.21 | 0.262 (inactive) | 0.317 (inactive) | -0.647 (inactive) | 1.55 | 0.879 (inactive) | -0.143 | 0.731 | 0.403 | -0.157 |
| C=C(C(=O)CC[C@@H](OC(=O)c1ccccc1-c1ccccc1C(=O)O)c1cccc(OCCO)c1)C(C)C | 1.46 | 0.433 (inactive) | -0.0072 (inactive) | -0.641 (inactive) | -0.104 | 0.355 (inactive) | -0.118 | 0.782 | 0.164 | -0.182 |
| O=C(NCC(F)(F)F)[C@@H]1c2ccccc2C(=O)N(Cc2cc(C(F)(F)F)cc(C(F)(F)F)c2)[C@H]1c1ccc(CO)cc1 | 0.648 | 0.338 (inactive) | 0.459 (inactive) | -0.359 (inactive) | 1.04 | 0.955 (inactive) | -0.217 | 0.148 | -0.122 | -0.219 |
| Cc1ccc(S(=O)(=O)N2[C@@H](c3ccccc3)C(C(=O)O)=C[C@H]2C(C)(C)C)cc1 | 1.55 | -0.601 (inactive) | -0.273 (inactive) | -0.802 (inactive) | 2.88 | -0.231 (inactive) | 0.152 | 0.126 | 1.08 | 0.131 |
| C[N+](C)(C)CCCC[C@@H]1NC(=O)[C@H]2C[C@@H](C(=O)NCCCCCN)[C@@H](c3ccc(O)cc3)N2C1=O | 1.54 | -0.407 (inactive) | -2.01 (inactive) | -1.2 (inactive) | 3.06 | -0.162 (inactive) | 0.0829 | 1.57 | 1.11 | 0.152 |
| O=C(NC1CC1)[C@@H]1c2ccccc2C(=O)N(C2CCCCC2)[C@H]1c1ccc(CO)cc1 | 0.384 | 0.116 (inactive) | -0.0911 (inactive) | 0.0861 (inactive) | 2.76 | 0.398 (inactive) | 0.322 | -0.923 | 0.25 | 0.595 |
| O=C1O[C@H](c2ccccc2)[C@H](c2ccccc2)N2[C@H]1[C@@H](C(=O)O)[C@]1(C(=O)Nc3ccc(C#CC4(O)CCCCCC4)cc31)[C@H]2c1ccccc1OCCO | 1.56 | 2.68 (inactive) | -0.155 (inactive) | 0.247 (inactive) | 2.27 | 1.47 (inactive) | 0.366 | 0.621 | 1.11 | 0.494 |
| C=CCC(OC(C)=O)[C@@H]1[C@@H](N(Cc2ccc(-c3ccccc3)cc2)C(=O)Cc2ccc(OC)cc2)c2cc(OCCCO)ccc2N1C(=O)c1ccc2ccccc2c1 (stereo not given in full) | 0.238 | -0.675 (inactive) | 0.121 (inactive) | -0.193 (inactive) | 0.622 | -0.584 (inactive) | -0.154 | 0.138 | 0.0678 | -0.17 |
| COc1ccc(C(=O)Nc2ccc(CN3C(=O)[C@@]4(O[C@@H](CC(=O)N(CCO)Cc5ccccc5)[C@H]([Si](C)(C)c5ccc(OC)cc5)[C@H]4C)c4ccccc43)cc2)cc1 | 0.783 | -0.884 (inactive) | -0.504 (inactive) | 1.94 (inactive) | 1.5 | 1.68 (inactive) | -0.116 | 1.55 | 0.217 | 0.0326 |
